# Publication PMC7862700, “An all-to-all approach to the identification of sequence-specific readers for epigenetic DNA modifications on cytosine”
# Key:
# Assay in all cases: DAPPL (digital affinity profiling via proximity ligation, sequencing); 10 mM Tris-HCl pH 7.5, 50 mM NaCl, 1 mM DTT, 4% glycerol, room temperature, 30 min; GST-TFs on glutathione beads, 16-mer random dsDNA library, 0.1% formaldehyde crosslink after washing; high values mean tight binding
# FLI1 = target: T1, FLI1 (Homo sapiens, UniProt Q01543 1-452); details: protein: recombinant; tags: N-terminal GST; dsDNA, one strand shown
# T1 sequence: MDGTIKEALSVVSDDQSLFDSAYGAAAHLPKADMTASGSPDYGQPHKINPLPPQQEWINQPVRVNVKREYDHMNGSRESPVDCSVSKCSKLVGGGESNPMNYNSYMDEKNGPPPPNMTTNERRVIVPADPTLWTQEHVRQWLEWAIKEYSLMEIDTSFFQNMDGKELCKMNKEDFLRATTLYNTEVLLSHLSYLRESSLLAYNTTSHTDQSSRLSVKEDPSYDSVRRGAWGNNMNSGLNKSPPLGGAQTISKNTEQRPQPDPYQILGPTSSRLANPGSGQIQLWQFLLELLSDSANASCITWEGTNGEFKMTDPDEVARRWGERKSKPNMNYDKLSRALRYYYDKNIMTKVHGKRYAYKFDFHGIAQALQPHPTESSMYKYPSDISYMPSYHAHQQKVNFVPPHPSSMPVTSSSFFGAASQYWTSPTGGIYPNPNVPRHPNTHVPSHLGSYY
# In short: (§1)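 A tag-only sample was pooled with DNA-barcoded human transcription factors that had been expressed in yeast as GST fusions and captured on glutathione beads. The pools were incubated for 30 min at room temperature with 200 nmole of a random double-stranded 16-mer DNA library in Tris/NaCl/DTT/glycerol buffer, then washed, crosslinked with 0.1% formaldehyde, proximity-ligated (BsaI/T4 ligase, 1 h, 37 °C), PCR-amplified and sequenced on an Illumina NextSeq500. Binding signal is each hexamer's read frequency for a factor divided by its frequency for the tag-only sample.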
# ELK1 = target: T2, ELK1 (Homo sapiens, UniProt P19419 1-428); details: protein: recombinant; tags: N-terminal GST; dsDNA, one strand shown
# T2 sequence: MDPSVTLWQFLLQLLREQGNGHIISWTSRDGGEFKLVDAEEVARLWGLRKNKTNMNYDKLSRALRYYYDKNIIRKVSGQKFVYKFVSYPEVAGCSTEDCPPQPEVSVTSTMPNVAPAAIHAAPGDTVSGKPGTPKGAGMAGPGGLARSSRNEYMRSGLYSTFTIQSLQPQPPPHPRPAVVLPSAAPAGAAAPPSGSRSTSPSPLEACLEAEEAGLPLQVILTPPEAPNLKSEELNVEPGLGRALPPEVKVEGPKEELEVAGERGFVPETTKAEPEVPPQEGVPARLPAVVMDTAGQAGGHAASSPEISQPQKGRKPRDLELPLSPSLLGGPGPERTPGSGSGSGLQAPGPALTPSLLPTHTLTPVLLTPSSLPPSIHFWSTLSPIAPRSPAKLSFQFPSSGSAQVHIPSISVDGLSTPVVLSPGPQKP
# In short: as §1
# GABPA = target: T3, GABPA (Homo sapiens, UniProt Q06546 1-454); details: protein: recombinant; tags: N-terminal GST; dsDNA, one strand shown
# T3 sequence: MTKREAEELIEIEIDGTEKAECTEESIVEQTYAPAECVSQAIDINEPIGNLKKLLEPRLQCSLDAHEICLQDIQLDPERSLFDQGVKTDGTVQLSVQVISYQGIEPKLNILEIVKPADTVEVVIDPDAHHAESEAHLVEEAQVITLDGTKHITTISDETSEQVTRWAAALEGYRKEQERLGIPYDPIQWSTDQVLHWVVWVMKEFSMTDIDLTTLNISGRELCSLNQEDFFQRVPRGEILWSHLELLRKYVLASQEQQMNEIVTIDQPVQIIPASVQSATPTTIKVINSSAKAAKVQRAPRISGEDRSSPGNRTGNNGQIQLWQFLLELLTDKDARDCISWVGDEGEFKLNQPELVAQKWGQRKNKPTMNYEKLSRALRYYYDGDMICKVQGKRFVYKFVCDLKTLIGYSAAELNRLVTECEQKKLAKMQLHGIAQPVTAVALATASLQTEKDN
# In short: as §1
# ERG = target: T4, ERG (Homo sapiens, UniProt P11308 1-479); details: protein: recombinant; tags: N-terminal GST; dsDNA, one strand shown
# T4 sequence: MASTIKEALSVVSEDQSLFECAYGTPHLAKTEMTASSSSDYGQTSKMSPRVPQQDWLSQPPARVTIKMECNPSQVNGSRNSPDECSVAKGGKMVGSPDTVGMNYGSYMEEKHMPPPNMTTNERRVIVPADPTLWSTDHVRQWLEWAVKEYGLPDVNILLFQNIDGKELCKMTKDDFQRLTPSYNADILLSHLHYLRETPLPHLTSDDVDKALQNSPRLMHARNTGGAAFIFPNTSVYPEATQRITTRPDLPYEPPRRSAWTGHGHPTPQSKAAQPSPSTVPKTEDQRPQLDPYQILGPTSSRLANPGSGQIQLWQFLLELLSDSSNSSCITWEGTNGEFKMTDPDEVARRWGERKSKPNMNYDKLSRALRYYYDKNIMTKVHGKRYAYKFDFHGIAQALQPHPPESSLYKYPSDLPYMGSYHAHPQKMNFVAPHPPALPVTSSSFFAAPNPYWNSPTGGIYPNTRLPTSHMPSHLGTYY
# In short: as §1
# ELF1 = ELF1 (Homo sapiens, UniProt P32519 1-619); details: protein: recombinant; tags: N-terminal GST; dsDNA, one strand shown
# ELF1, sequence (P32519 whole entry): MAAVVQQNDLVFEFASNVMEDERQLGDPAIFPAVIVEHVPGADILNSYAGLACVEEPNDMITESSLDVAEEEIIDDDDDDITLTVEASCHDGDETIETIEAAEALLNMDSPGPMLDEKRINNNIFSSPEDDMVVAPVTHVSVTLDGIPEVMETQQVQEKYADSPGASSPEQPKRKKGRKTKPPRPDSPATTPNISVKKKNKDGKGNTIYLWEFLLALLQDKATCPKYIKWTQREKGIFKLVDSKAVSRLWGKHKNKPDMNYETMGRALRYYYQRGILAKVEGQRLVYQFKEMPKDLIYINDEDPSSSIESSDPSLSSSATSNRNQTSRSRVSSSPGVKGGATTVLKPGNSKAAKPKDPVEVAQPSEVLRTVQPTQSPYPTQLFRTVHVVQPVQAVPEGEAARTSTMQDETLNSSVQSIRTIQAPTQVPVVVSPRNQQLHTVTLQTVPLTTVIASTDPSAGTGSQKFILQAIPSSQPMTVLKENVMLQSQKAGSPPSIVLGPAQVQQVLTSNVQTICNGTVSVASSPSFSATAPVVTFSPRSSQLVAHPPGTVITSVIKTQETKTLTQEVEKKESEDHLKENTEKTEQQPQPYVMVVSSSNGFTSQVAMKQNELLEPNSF
# In short: as §1
# EHF = target: T5, EHF (Homo sapiens, UniProt Q9NZC4 1-300); details: protein: recombinant; tags: N-terminal GST; dsDNA, one strand shown
# T5 sequence: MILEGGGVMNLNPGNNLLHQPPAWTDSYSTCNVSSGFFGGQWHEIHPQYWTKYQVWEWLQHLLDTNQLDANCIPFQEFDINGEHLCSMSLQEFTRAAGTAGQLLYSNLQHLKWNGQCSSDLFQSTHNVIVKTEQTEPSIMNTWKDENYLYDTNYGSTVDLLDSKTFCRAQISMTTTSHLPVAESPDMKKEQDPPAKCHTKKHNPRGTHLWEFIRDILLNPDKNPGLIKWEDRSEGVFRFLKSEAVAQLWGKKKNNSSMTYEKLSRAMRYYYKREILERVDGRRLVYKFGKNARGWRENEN
# In short: as §1
# SPI1 = SPI1 (Homo sapiens, UniProt P17947 1-270); details: protein: recombinant; tags: N-terminal GST; dsDNA, one strand shown
# In short: as §1
# ELK3 = target: T6, ELK3 (Homo sapiens, UniProt P41970 1-407); details: protein: recombinant; tags: N-terminal GST; dsDNA, one strand shown
# T6 sequence: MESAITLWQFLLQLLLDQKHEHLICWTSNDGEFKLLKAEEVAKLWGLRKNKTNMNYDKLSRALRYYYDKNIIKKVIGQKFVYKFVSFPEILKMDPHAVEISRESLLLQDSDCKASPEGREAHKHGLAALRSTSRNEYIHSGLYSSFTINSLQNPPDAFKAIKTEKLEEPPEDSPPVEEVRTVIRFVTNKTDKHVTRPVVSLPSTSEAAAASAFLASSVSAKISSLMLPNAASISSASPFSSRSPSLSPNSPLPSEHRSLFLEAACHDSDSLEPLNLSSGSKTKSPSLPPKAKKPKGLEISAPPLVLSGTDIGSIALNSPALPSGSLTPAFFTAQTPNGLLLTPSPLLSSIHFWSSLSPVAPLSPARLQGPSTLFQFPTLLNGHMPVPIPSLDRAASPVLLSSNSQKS
# In short: as §1
# FEV = target: T7, FEV (Homo sapiens, UniProt Q99581 1-238); details: protein: recombinant; tags: N-terminal GST; dsDNA, one strand shown
# T7 sequence: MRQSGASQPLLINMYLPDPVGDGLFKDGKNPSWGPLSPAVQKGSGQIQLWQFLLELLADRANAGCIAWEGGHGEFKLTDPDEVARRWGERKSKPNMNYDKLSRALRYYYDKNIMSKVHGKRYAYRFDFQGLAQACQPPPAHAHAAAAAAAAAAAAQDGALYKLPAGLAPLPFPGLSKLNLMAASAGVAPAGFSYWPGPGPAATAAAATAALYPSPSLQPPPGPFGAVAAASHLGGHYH
# In short: as §1
# ETV5 = ETV5 (Homo sapiens, UniProt P41161 1-510); details: protein: recombinant; tags: N-terminal GST; dsDNA, one strand shown
# ETV5, sequence (P41161 whole entry): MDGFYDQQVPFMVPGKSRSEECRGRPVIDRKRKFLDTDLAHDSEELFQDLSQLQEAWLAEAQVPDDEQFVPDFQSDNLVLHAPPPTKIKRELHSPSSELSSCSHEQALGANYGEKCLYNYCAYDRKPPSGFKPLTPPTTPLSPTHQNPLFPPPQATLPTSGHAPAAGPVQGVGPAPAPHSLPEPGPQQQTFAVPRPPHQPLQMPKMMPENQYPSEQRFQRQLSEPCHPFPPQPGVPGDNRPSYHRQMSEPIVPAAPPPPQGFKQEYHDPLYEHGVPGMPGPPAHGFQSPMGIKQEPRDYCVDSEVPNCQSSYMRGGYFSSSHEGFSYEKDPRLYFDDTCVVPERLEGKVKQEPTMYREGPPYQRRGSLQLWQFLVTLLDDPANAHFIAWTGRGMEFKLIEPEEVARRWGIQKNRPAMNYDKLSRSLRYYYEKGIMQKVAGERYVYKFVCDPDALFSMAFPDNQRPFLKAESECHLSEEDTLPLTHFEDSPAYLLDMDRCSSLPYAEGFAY
# In short: as §1
# HSF1 = HSF1 (Homo sapiens, UniProt Q00613 1-529); details: protein: recombinant; tags: N-terminal GST; chain copies: 3; dsDNA, one strand shown
# HSF1, sequence (Q00613 whole entry): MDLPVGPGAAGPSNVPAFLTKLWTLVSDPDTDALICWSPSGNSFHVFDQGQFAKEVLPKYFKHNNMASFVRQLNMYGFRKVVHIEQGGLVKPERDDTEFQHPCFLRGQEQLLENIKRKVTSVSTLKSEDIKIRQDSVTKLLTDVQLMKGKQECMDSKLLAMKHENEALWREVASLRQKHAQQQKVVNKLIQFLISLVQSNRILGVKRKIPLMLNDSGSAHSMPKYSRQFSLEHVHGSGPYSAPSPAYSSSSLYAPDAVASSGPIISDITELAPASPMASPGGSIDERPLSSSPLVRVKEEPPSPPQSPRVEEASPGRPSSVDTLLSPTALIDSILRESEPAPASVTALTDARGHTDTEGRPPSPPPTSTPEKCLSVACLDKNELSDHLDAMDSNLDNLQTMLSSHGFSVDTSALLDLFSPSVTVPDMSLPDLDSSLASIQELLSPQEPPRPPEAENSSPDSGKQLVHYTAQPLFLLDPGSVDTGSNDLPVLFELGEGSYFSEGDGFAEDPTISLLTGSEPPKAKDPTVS
# In short: as §1
# SPIC = target: T8, SPIC (Homo sapiens, UniProt Q8N5J4 1-248); details: protein: recombinant; tags: N-terminal GST; dsDNA, one strand shown
# T8 sequence: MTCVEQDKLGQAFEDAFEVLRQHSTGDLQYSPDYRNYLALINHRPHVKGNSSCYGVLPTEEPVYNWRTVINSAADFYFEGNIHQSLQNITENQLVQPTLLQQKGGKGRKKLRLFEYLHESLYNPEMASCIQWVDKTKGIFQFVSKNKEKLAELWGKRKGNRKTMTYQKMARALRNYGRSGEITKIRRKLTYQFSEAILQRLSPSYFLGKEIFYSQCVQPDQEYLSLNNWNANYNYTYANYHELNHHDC
# In short: as §1
# ELF4 = ELF4 (Homo sapiens, UniProt Q99607 1-663); details: protein: recombinant; tags: N-terminal GST; dsDNA, one strand shown
# ELF4, sequence (Q99607 whole entry): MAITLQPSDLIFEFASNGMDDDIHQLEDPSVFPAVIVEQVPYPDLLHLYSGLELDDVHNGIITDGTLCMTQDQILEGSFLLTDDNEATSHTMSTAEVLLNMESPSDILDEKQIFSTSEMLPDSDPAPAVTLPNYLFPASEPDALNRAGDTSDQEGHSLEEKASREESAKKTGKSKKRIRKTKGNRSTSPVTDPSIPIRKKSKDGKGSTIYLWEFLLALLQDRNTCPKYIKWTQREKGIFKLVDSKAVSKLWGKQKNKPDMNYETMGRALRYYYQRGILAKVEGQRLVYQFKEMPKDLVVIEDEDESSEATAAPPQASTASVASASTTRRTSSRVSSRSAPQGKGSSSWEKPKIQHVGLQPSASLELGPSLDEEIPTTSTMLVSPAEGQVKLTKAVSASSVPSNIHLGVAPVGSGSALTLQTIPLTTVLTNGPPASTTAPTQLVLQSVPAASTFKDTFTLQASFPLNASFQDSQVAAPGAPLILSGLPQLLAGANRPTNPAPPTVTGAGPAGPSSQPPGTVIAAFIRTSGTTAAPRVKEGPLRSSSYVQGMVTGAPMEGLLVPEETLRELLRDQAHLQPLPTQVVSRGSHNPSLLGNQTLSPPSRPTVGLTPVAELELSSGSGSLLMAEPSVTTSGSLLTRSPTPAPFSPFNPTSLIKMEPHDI
# In short: as §1
# ELK4 = target: T9, ELK4 (Homo sapiens, UniProt P28324-2 1-405); details: protein: recombinant; tags: N-terminal GST; dsDNA, one strand shown
# T9 sequence: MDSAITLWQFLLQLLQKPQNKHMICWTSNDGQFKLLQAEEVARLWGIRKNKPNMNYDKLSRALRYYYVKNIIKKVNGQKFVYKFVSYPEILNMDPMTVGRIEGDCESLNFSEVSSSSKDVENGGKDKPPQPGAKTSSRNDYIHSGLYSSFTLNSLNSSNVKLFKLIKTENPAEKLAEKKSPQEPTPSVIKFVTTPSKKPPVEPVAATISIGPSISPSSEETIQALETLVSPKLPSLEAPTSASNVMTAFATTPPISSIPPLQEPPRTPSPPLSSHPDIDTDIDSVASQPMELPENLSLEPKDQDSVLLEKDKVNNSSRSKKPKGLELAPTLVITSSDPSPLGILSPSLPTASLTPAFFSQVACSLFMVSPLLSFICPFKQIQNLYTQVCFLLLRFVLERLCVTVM
# In short: as §1
# ETV2 = target: T10, ETV2 (Homo sapiens, UniProt O00321 1-342); details: protein: recombinant; tags: N-terminal GST; dsDNA, one strand shown
# T10 sequence: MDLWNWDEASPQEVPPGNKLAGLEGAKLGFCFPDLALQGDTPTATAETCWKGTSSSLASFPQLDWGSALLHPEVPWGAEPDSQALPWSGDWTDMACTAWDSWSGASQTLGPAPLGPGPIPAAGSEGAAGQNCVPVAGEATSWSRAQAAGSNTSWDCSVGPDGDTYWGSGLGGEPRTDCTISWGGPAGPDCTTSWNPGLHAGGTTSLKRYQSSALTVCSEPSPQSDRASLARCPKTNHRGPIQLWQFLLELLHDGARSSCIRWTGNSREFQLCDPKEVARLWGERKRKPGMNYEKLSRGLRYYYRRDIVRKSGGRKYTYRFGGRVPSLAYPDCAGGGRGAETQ
# In short: as §1
# ELF3 = target: T11, ELF3 (Homo sapiens, UniProt P78545 1-371); details: protein: recombinant; tags: N-terminal GST; dsDNA, one strand shown
# T11 sequence: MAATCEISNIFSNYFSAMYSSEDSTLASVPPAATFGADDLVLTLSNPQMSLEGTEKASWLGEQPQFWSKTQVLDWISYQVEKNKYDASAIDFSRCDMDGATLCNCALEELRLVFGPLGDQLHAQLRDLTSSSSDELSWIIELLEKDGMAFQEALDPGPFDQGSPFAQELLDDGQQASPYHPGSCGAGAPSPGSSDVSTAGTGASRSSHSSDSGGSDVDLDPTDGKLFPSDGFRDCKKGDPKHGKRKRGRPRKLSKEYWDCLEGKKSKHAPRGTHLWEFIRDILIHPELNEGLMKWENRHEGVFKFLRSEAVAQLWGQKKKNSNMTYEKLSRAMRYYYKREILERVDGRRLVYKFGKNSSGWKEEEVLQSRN
# In short: as §1
# CRX = CRX (Homo sapiens, UniProt O43186 1-299); details: protein: recombinant; tags: N-terminal GST; dsDNA, one strand shown
# CRX, sequence (O43186 whole entry): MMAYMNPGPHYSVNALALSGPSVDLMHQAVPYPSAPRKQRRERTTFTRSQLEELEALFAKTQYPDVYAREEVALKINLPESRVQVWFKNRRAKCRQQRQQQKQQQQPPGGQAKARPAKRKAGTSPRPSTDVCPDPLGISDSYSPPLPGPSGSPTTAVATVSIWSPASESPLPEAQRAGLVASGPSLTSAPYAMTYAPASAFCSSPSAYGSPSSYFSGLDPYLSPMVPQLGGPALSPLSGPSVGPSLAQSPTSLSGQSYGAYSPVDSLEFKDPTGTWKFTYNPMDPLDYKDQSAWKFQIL
# In short: as §1
# ETV1 = ETV1 (Homo sapiens, UniProt P50549 1-477); details: protein: recombinant; tags: N-terminal GST; dsDNA, one strand shown
# ETV1, sequence (P50549 whole entry): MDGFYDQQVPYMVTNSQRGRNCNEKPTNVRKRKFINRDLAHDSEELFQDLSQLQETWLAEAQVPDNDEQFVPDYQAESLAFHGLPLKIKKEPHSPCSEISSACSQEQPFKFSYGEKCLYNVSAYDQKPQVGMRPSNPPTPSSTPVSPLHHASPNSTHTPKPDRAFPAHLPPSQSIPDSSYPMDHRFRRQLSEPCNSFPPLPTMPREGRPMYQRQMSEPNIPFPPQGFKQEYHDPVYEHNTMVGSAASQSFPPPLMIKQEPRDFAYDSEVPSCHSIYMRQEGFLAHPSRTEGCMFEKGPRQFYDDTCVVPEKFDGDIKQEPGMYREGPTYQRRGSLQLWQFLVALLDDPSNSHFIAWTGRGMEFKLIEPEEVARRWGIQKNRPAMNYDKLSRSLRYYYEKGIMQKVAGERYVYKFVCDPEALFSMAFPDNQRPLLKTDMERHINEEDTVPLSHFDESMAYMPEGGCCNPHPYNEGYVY
# In short: as §1
sequence,measurement,setting,value
TACTGA,binding signal,FLI1,"1.03 fold enrichment (6-mer frequency, TF over GST control)"
same,binding signal,ELK1,"1.08 fold enrichment (6-mer frequency, TF over GST control)"
same,binding signal,GABPA,"1.06 fold enrichment (6-mer frequency, TF over GST control)"
same,binding signal,ERG,"1.03 fold enrichment (6-mer frequency, TF over GST control)"
same,binding signal,ELF1,"1.13 fold enrichment (6-mer frequency, TF over GST control)"
same,binding signal,EHF,"1.13 fold enrichment (6-mer frequency, TF over GST control)"
same,binding signal,SPI1,"1.02 fold enrichment (6-mer frequency, TF over GST control)"
same,binding signal,ELK3,"1.09 fold enrichment (6-mer frequency, TF over GST control)"
same,binding signal,FEV,"1.03 fold enrichment (6-mer frequency, TF over GST control)"
same,binding signal,ETV5,"1.13 fold enrichment (6-mer frequency, TF over GST control)"
same,binding signal,HSF1,"1.07 fold enrichment (6-mer frequency, TF over GST control)"
same,binding signal,SPIC,"1.03 fold enrichment (6-mer frequency, TF over GST control)"
same,binding signal,ELF4,"1.11 fold enrichment (6-mer frequency, TF over GST control)"
same,binding signal,ELK4,"1.32 fold enrichment (6-mer frequency, TF over GST control)"
same,binding signal,ETV2,"1.12 fold enrichment (6-mer frequency, TF over GST control)"
same,binding signal,ELF3,"1.2 fold enrichment (6-mer frequency, TF over GST control)"
same,binding signal,CRX,"1.2 fold enrichment (6-mer frequency, TF over GST control)"
same,binding signal,ETV1,"1.02 fold enrichment (6-mer frequency, TF over GST control)"
